# According to publication PMC5540273 (PLoS ONE, 2017):
# Experiments:
# [1] = tested on: T1, MRCKB
# T1 construct: gene CDC42BPB
# [2] = tested on: NLK
# [3] = tested on: MYLK2
# [4] = tested on: MYLK
# [5] = tested on: MYLK4
# [6] = tested on: NEK2
# [7] = tested on: NEK5
# [8] = tested on: PAK2
# [9] = tested on: T2, NIK
# T2 construct: gene MAP3K14
# [10] = tested on: T3, NIM1
# T3 construct: gene MGC42105
# [11] = tested on: T4, OSR1
# T4 construct: gene OXSR1
# [12] = tested on: PAK3
# [13] = tested on: PAK6
# [14] = tested on: PAK7
# [15] = tested on: PIK3C2B
# [16] = tested on: PIK3CA
# [17] = tested on: PIK3CB
# 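Also: kd values determined as follow-up on hits from a single-replicate KINOMEscan panel screen.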
compound,measurement,setting,value
C[C@@H]1CCN(C(=O)CO)C[C@@H]1N(C)c1ncnc2[nH]ccc12,Kd,[1],> 10 µM
same,Kd,[2],> 10000 nM
O=C(Nc1n[nH]c2nc(-c3ccco3)c(Br)cc12)c1ccc(CN2CCCC2)cc1.O=C(O)[C@H](O)[C@@H](O)C(=O)O [SB-742352],Kd,[3],120 nM
same,Kd,[4],1300 nM
Nc1nc(-c2cccnc2)c(-c2ccnc3ccccc23)s1 [GW684083],Kd,[5],490 nM
CN1c2ccc(-c3ccc(C(=O)NCCO)cc3)cc2-c2[nH]ncc2S1(=O)=O,Kd,[4],480 nM
COC(=O)c1c(-c2ccccc2)c2cc(Cl)ccc2c(=O)n1Cc1ccc(S(C)(=O)=O)cc1,Kd,[6],> 10 µM
CNc1nccc(-c2c(-c3ccc(F)cc3)ncn2CCCN2CCOCC2)n1 [SB-222516],Kd,[7],> 10 µM
same,Kd,[8],> 10 µM
CS(=O)(=O)CCNCc1ccc(-c2ccc3ncnc(Nc4ccc(OCc5ccccc5)c(Cl)c4)c3c2)o1.Cl [GW574783],Kd,[9],> 10 µM
CC(=O)Nc1n[nH]c2ncc(-c3ccccc3)cc12 [SB-548492],Kd,[10],> 10 µM
CNc1nccc(-c2c(-c3ccc(F)cc3)ncn2C2CCN(C)CC2)n1 [SB-222903],Kd,[2],130 nM
CCCc1ccc(S(=O)(=O)NC2CCN(c3ccnc(Nc4ccc(OC)cc4)n3)C2)cc1 (centres unmarked) [GSK1379737],Kd,[11],> 10 µM
same,Kd,[12],> 10 µM
Oc1ccc2ncnc(Nc3ccc(OCc4ccccc4)cc3)c2c1 [GI262866],Kd,[12],> 10 µM
Cc1ccc(C)c(NC(=O)NCCNc2ccnc(Nc3ccc(F)cc3)n2)c1 [GSK1379878],Kd,[13],> 10 µM
c1ccc(-c2ccc3c(-c4ccnc(Nc5ccc6c(c5)OCCO6)n4)cnn3n2)cc1 [GW818941],Kd,[13],> 10 µM
Cl.Cn1ccc(-c2cccc(Nc3ccnc4cc(-c5nccs5)ccc34)c2)n1 [GW525701],Kd,[14],> 10 µM
CC(C)(C)c1ccc(-n2cnc3c(N)ncnc32)cc1 [SKF-97263],Kd,[15],8.3 µM
same,Kd,[16],> 10 µM
CSc1nn2c(=O)cc(N3CCOCC3)nc2n1Cc1cccc(Cl)c1Cl [GSK2347225],Kd,[15],0.36 µM
same,Kd,[17],0.8 nM
O=c1cc(N2CCOCC2)nc2n(Cc3cccc(Cl)c3)ccn12 [GSK2296823],Kd,[17],15 nM
